From PubChem
CYP2C9 inhib: inhibitors of human CYP2C9; P11712; CYP2C9 Supersomes, luciferin-H conversion, luminescence; inhibition, % at 5 µM; 96,000 tested, 20% active; AID 777;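 active = blocking of liver enzyme CYP2C9 beyond about 50% at 5 µM, limit read from the data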
CD11b adhes enh: increases human CD11b/CD18 adhesion to fibrinogen. P05107+P11215. K562 CD11b/CD18 adhesion to fibrinogen, ATPlite luminescence. activation, % at 10 µM. 93,000 tested, 0.07% active;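 active = 10 µM primary screen giving 50% or more activity, confirmed by 40% or more on retest at that dose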
CYP2C19 inhib: blocks human cytochrome P450 2C19; CYP2C19 Supersomes, luciferin-H EGE luminescence, 30 min; inhibition, % at 5 µM; 96,000 tested, 21% active; AID 778;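 active = CYP2C19 inhibition above a set limit at 5 µM in the primary screen, cut at about 50% in these data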
Target sequence (P33261 whole entry, looked up): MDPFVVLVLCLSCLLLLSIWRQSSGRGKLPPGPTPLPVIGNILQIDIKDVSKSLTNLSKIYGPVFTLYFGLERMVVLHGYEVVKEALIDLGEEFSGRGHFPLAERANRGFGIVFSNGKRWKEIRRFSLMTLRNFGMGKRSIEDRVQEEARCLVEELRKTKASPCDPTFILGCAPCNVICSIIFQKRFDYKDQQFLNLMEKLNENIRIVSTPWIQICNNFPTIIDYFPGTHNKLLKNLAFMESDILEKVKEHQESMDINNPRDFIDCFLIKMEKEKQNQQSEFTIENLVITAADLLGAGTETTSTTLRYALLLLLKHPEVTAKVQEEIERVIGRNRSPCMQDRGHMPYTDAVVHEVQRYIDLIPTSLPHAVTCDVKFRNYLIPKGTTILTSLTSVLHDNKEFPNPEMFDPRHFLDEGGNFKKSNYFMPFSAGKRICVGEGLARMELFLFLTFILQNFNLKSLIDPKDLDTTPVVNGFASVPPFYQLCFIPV
CYP2C9 activ: CYP2C9 (human) activation | activation factor at 5 µM | recombinant CYP2C9, luciferin-H conversion, luminescence; hits give high values; factor 1 = untreated enzyme, 0 = blocked | P11712 | 96,000 tested, 1.4% active | AID 1024;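 active = activation factor of 2 or more for CYP2C9 at a 5 µM dose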
CYP2C19 act: increases human CYP2C19 enzyme activity; activation factor at 5 µM; P33261; recombinant CYP2C19, luciferin-H EGE luminescence; hits give high values; 0 = fully inhibited enzyme, 1 = untreated enzyme; 96,000 tested, under 10 active;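 active = activation factor of at least 2 at 5 µM in the primary screen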
Mac1 fbg inh: blocks human CD11b/CD18 adhesion to fibrinogen | P05107+P11215 | K562 CD11b/CD18 adhesion to fibrinogen, ATPlite luminescence; Mn2+ added to activate the integrin | inhibition, % at 10 µM | 93,000 tested, 0.54% active;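 active = primary inhibition of 50% or more at 10 µM, then 40% or more on retest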
Of the large screens only hits and unclear results are named; the others gave an inactive call. A selection: hits, their analogues and other compounds. The true share with any hit is near 28%.

COc1ccc(CNC(=O)c2ccc(CN3CCOCC3)cc2)cc1	none
Cc1ccc(S(=O)(=O)N2CCC(C(=O)OCC(=O)N3CCc4ccccc43)CC2)cc1	none
COC(C#CCCN(C)C)(c1ccccc1)c1ccccc1	none (no result: CYP2C9 inhib, CYP2C19 inhib, CYP2C9 activ, CYP2C19 act)
Cc1[nH]nc(SCC(=O)N2CCCCC2)c1[N+](=O)[O-]	CYP2C19 inhib 65
CC(=O)OC1=C(C#N)Cn2ccc3cccc1c32	none
O=C(NCc1cccs1)C1CCC(=O)N1C1CCCCC1 (stereo unspecified)	none (no result: CD11b adhes enh, Mac1 fbg inh)
CCSc1nnc(NC(=O)C(C)(C)C)s1	CYP2C19 inhib 52
CCN(CC)c1ccc(NC(=O)c2cccnc2)cc1	none
Cc1ccc(-c2cc(-c3ccc(Cl)cc3)c(C#N)c(N)n2)o1	CYP2C9 inhib 57.3, CYP2C19 inhib 75.4
CC(=O)N1CCN(c2ccc(NC(=O)c3ccc(N4CCCC4)c([N+](=O)[O-])c3)cc2Cl)CC1	none
CCOC(=O)N1CCN(C(=O)c2cc(-n3cnnc3)ccc2Cl)CC1	none
O=c1[nH]c2cc3c(cc2cc1C(c1nnnn1Cc1ccccc1)N1CCCCCC1)OCCO3 (stereo unspecified)	none
O=C(CCCc1c[nH]c2ccccc12)N1CCOCC1	CYP2C19 inhib 67
COc1ccc2c(c1)N(C)/C(=C1/SC(=NCc3ccccc3)N(c3ccccc3)C1=O)S2	none
CCCOC(=O)c1c(NC(=O)CSc2nc(-c3ccco3)cc(C(F)(F)F)n2)sc(C(=O)OC)c1C	CYP2C9 inhib 70
O=C(c1ccco1)n1nc(-c2ccccc2)nc1NCc1ccco1	none
O=S(=O)(c1ccc(Cl)cc1)c1snnc1-c1ccccc1	CYP2C19 inhib 89.5
O=C(CSc1nc2ccccc2[nH]1)Nc1c(F)cccc1F	CYP2C19 inhib 51
CNC(=S)N1N=C(c2ccc(C)cc2)CC1c1ccc(OC)cc1 (stereo unspecified)	CYP2C9 inhib 92.8, CYP2C19 inhib 76.9 (no result: CD11b adhes enh, Mac1 fbg inh)
Cc1c(C(=O)Nc2nccs2)sc2nc(-c3cccs3)cc(C(F)(F)F)c12	none (no result: CD11b adhes enh, Mac1 fbg inh)
COc1ccccc1NC(=S)N(Cc1ccco1)Cc1cc2cc(C)cc(C)c2[nH]c1=O	none (no result: CYP2C9 inhib, CYP2C19 inhib, CYP2C9 activ, CYP2C19 act)
COc1ccccc1C(=O)n1nc(-c2ccccc2)nc1NCc1ccco1	CYP2C9 inhib 59.3, CYP2C19 inhib 61.3
COc1ccccc1OCC(=O)Nc1ccc(S(=O)(=O)N2CCCCCC2)cc1	CYP2C9 inhib 79.6, CYP2C19 inhib 86.5
CCOCCCNS(=O)(=O)c1ccc(NC(=O)c2ccccc2)cc1	none
CCOC(=O)Cn1c(=O)c2c(nc(Br)n2Cc2ccc(Cl)cc2)n(C)c1=O	CYP2C9 inhib 56
Cc1cc2nnn(-c3nnc(-c4ccccc4)c4ccccc34)c2cc1C	none
Cn1c(Sc2ccc([N+](=O)[O-])cc2C(F)(F)F)nnc1-c1ccccc1	none
CCOc1ccccc1CNc1nc2nc3c(c(=O)n2[nH]1)CCC3	none
CCOc1ccc(C(CCc2ccccc2)NC(=O)c2ccccc2)cc1OCC (stereo unspecified)	CYP2C9 inhib 67.7, CYP2C19 inhib 75.8
CCOC(=O)c1nnn(CC(=O)Nc2cc(F)ccc2F)c1C(=O)OCC	CYP2C19 inhib 68.2
COc1ccc(O/C(=N\S(=O)(=O)c2ccccc2)c2ccccc2)cc1	none
Cc1cc(C(=O)NC(C)c2ccc3c(c2)OCO3)cs1 (stereo unspecified)	CYP2C9 inhib 59.8, CYP2C19 inhib 90.4
CCOC(=O)C1=C(N)OC2=C(C(=O)CCC2)C1c1cccs1 (stereo unspecified)	CYP2C9 inhib 80, CYP2C19 inhib 88
CCOC(=O)CC(C(=O)OCC)P(=O)(c1ccccc1)c1ccccc1 (stereo unspecified)	none
O=C(CSCc1cccc(Cl)c1)N/N=C/c1ccc(OCC(=O)N2CCCCC2)cc1	CYP2C9 inhib 57, CYP2C19 inhib 59 (no result: CD11b adhes enh, Mac1 fbg inh)
CCn1c(SCc2nc3ccccc3s2)nnc1-c1ccccc1	CYP2C19 inhib 99
Cc1ccc(CCNC(=O)CCSCc2ccc(Cl)cc2)cc1	none (no result: CYP2C9 inhib, CYP2C19 inhib, CYP2C9 activ, CYP2C19 act)
CCOC(=O)c1c(NCc2ccc3c(c2)OCO3)c2ccccc2[nH]c1=O	CYP2C19 inhib 74 (no result: CD11b adhes enh, Mac1 fbg inh)
COc1ccc(/C=C2/C(=O)N=C(N)N2C)cc1OC	none
COc1cc(C2/C(=C(/O)c3ccc(OCC(C)C)cc3)C(=O)C(=O)N2CCN(C)C)ccc1O (stereo unspecified)	CYP2C19 inhib 68
O=C(COC(=O)C1CC(=O)N(C2CCCCC2)C1)c1ccc(F)cc1 (stereo unspecified)	none
O=C(COc1cccnc1[N+](=O)[O-])Nc1cccc(S(=O)(=O)N2CCCCC2)c1	none (no result: CYP2C9 inhib, CYP2C19 inhib, CYP2C9 activ, CYP2C19 act)
O=C(Cc1ccc(Cl)c(Cl)c1)OCC(=O)c1ccc[nH]1	CYP2C9 inhib 52, CYP2C19 inhib 91
O=S(=O)(NCc1csc(-c2cccnc2)n1)c1ccc2c(c1)OCCO2	CYP2C19 inhib 57
CC(C)N1CCc2c(sc(N)c2C#N)C1	none
CCOC(=O)c1ccc(CNCc2ccc(C)cc2)cc1	none (no result: CYP2C9 inhib, CYP2C19 inhib, CYP2C9 activ, CYP2C19 act)
CC(=O)Nc1ccc(S(=O)(=O)N2CCC(NC(=O)c3ccco3)CC2)cc1	none
Cn1cccc1CC(=O)N/N=C\c1c2ccccc2cc2ccccc12	CYP2C19 inhib 51.6
O=C(CSC1=NCCS1)N1CCN(c2ccc(Cl)cc2)CC1	CYP2C19 inhib 62.0 (no result: CD11b adhes enh, Mac1 fbg inh)
COc1cc2c(cc1OC)-c1nc3ccccc3c(=O)n1C(C)(C)C2	CYP2C9 inhib 55.9
Cn1cccc1/C=C1\SC(=O)N(CC(=O)Nc2ccc(Cl)cc2)C1=O	none (no result: CD11b adhes enh, Mac1 fbg inh)
Nc1ccc(C(=O)OCC(=O)Nc2ccc([N+](=O)[O-])cc2C(F)(F)F)cc1	none (no result: CYP2C9 inhib, CYP2C19 inhib, CYP2C9 activ, CYP2C19 act)
COCCn1c(N2CCN(c3ccc(OC)cc3)CC2)nc2c1c(=O)n(C)c(=O)n2C	CYP2C9 inhib 59
O=S(=O)(NC1CCCC1)c1cccc(-c2nnc(-c3ccccc3)o2)c1	CYP2C9 inhib 86.7
COc1ccc(CNC(=O)C(c2ccncc2)N(C(=O)Cc2cccs2)c2ccc(C)cc2)cc1 (stereo unspecified)	CYP2C9 inhib 69.3, CYP2C19 inhib 67.3
O=c1c2ccccc2nc2n1CCCCN2	none
CN(C)C(=O)CSc1nc2ccccc2c(=O)[nH]1	none
O=C(CN(Cc1ccco1)C(=O)CNS(=O)(=O)c1ccccc1)NC1CCCCC1	none
NC(=O)CC1NC(=O)c2ccccc21 (stereo unspecified)	none
Cc1ccc([N+](=O)[O-])cc1NC(=O)CN1CCCCC1	none (no result: CD11b adhes enh, Mac1 fbg inh)
Cc1cc(C)c2c(N)c(C(=O)N3CCCCCC3)sc2n1	CYP2C19 inhib 51.0
Cc1cc(C)cc(NC(=S)NCc2cccn2C)c1	CYP2C9 activ 2.1 (no result: CD11b adhes enh, Mac1 fbg inh)
C=C(C)CSc1nc(N)c2c(C)c(C)sc2n1	CYP2C19 inhib 56.3
COC(=O)[C@H](CCSC)NC(=O)Nc1ccc(C(C)C)cc1	none
CCOc1ccc(S(=O)(=O)N2Cc3ccccc3CC2C(=O)NCCCn2ccnc2)cc1 (stereo unspecified)	CYP2C9 inhib 96.7, CYP2C19 inhib 99.7
COc1ccccc1-c1nnc2n1N=C(C)CS2	none
